Most compounds without a hit are left out; they make up all but 19% or so of the library.
TDP1 cell noCPT – qHTS for Inhibitors of human tyrosyl-DNA phosphodiesterase 1 (TDP1): qHTS in cells in absence of CPT; actives 15% (n = 420,000); DT40 Tdp1-/- hTDP1 cells, no CPT, ATP luminescence, 48 h; AID 686978, 2013; Potency, µM (top dose mostly 46.2 µM), without a hit: at the highest dose activity change, negative = growth inhibition, usual class: inhibitors; note: nearly all actives have a fitted effect of over 55% in size
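Growth of hTDP1-complemented DT40 Tdp1-knockout cells is measured by ATP luminescence after at least 48 hr compound exposure at 37 °C, with DMSO substituting for the 20 nM CPT used in the parallel screen.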
DT40 TDP1 CPT – qHTS for Inhibitors of human tyrosyl-DNA phosphodiesterase 1 (TDP1): qHTS in cells in presence of CPT; Potency, µM (highest dose often 46.2 µM), for inactives: at the highest dose activity change, negative = growth inhibition, most hits filed as inhibitors; chicken DT40 Tdp1-/-;hTDP1 cells + 20 nM CPT, ATP luminescence, 48 h; actives 12% (n = 420,000); note: nearly all actives have a fitted effect of over 55% in size
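Chicken DT40 Tdp1-/- cells stably complemented with human TDP1 were seeded at 400 cells/well in medium containing 20 nM camptothecin, exposed to pin-transferred compounds, and grown at 37 °C for at least 48 hr. Viability was read as ATP luminescence.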
VP16 counter – VP16 counterscreen qHTS for inhibitors of ROR gamma transcriptional activity; AID 2546, 2010; Potency, µM (doses to about 53.6 µM), inactives show top-dose activity, negative = inhibition, most hits filed as inhibitors; actives 3.5% (n = 310,000); Drosophila S2 Gal4-VP16 UAS-luciferase, luminescence, 20 h;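 note: Gal4-VP16 expression switched on by copper sulfate through the metallothionein promoter; nearly all actives have a fitted effect of over 50% in size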
TDP1 inh – qHTS Assay for Inhibitors of Tyrosyl-DNA Phosphodiesterase (TDP1); recombinant TDP1, AlphaScreen DNA substrate cleavage; Potency, µM (titrated, usually from 130 µM), for the others: at the highest dose activity change, negative = inhibition, most hits filed as inhibitors; actives 0.28% (n = 350,000); note: nearly all actives have a fitted effect of over 40% in size
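AlphaScreen read-out: signal falls as enzyme removes the 3' tyrosine-FITC from a 5'-biotinylated DNA oligo (15 nM, 5 min, RT). Enzyme was E. coli-made recombinant Tdp1 at 1 nM, exposed to compound for 15 min beforehand; beads 10 ug/ml, 10 min.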
RORgamma inh – qHTS for inhibitors of ROR gamma transcriptional activity; Drosophila S2 Gal4-RORgamma UAS-luciferase reporter, 20 h; Potency, µM (highest dose often 53.6 µM), without a hit: at the highest dose activity change, negative = inhibition, usual class: inhibitors; actives 5.4% (n = 310,000); note: nearly all actives have a fitted effect of over 60% in size
Target sequence (P51450 whole entry, looked up, the tested form may be a part): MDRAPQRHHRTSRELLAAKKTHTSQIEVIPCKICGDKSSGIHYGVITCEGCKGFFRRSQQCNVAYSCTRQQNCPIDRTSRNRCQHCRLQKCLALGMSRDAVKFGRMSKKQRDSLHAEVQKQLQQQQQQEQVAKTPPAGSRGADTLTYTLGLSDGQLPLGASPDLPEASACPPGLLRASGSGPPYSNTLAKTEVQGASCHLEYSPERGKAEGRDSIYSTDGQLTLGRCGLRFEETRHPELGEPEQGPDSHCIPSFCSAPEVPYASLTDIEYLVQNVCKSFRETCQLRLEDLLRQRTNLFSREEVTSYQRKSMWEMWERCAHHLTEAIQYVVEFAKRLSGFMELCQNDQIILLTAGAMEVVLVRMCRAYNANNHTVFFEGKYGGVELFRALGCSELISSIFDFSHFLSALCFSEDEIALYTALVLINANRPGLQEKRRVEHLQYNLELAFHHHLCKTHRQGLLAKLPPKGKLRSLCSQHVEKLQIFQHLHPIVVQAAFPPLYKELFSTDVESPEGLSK
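ROR gamma transcriptional activity was tracked as Gal4-UAS luciferase output in stably transfected Drosophila Schneider cells, with compound added 1 hr before 700 uM copper sulfate induction and a 20 hr ambient-temperature incubation.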
* = called active by the depositor; ? = inconclusive; . = not tested or not shown; [ ] = dose if it differs, or a comment. Calls come from the whole dose curve; as a rule, active = well fitted curve in the direction sought with a large enough effect; inconclusive = small, poorly fitted or top-dose-only effect, or another doubt; inactive = no such curve, though single readings can be large; an effect the other way counts as inactive or inconclusive. % is set by controls: 0 for no effect and ±100 for the full control effect; potency is the fitted concentration of half-maximal effect.

SMILES | TDP1 cell noCPT | DT40 TDP1 CPT | VP16 counter | TDP1 inh | RORgamma inh
COc1cc(OC)cc(C(=O)NCc2n[nH]c(=S)n2-c2ccccc2OC)c1 | 0% | -19% | 3% | -7% | 15%
N/C(Cc1ccc(Cl)cc1Cl)=N\OC(=O)Cc1cccs1 | -5% | 4% | -10% | 1% | 34%
CC(=O)c1cccc(NC(=O)c2cc(=O)[nH]c3ccccc23)c1 | -28% | -23% | 2% | . | 1%
C=CCCN(Cc1ccccc1)S(=O)(=O)c1cc(Br)ccc1Br | 15µM* | ? | . | -17% | .
CCNC(=O)c1ccc2nc(CCc3ccccc3)oc2c1 | -19% | -23% | . | 1% | .
COc1cnc(-c2ccccc2)nc1Oc1ccccc1C | ? | ? | -16% | -8% | 29%
Cc1cccc(-n2ncc3c2CCCC3NC(=O)CN2CCCC2=O)c1C (stereo not drawn) | -2% | -10% | -5% | 2% | ?
Cc1ccc(Cn2c(CN3CCC(C(=O)NCCc4ccccc4)CC3)cc3ccccc32)cc1 | 16µM* | 23µM* | . | 11% | .
CN1CCc2c(sc3c2C(=O)NC(c2ccccn2)N3)C1 (stereo not drawn) | -4% | -1% | 0% | 7% | -14%
Cc1ccc(C)c(NC(=O)C2CC(O)CN2C(=O)OCc2ccccc2)c1 (stereo not drawn) | 1% | 3% | 10% | 4% | 33%[10 µM]
N#Cc1c(/N=C/c2ccc(-c3ccc(C(=O)O)c(Cl)c3)o2)sc2c1CCCC2 | -23% | 7% | . | 7% | .
O=C(Nc1cccc(Cl)c1)N(Cc1nc2ccccc2c(=O)[nH]1)C1CCCC1 | ? | -27% | ? | 6% | 14µM*
CC(CCc1ccco1)NC(=O)CCc1nnc2ccc(NCc3ccccc3)nn12 (stereo not drawn) | 21% | -9% | 1% | 0% | 14%
O=C(NCc1ccco1)c1ccc(-c2ccc(F)c(F)c2)c2ccoc12 | 18µM* | ? | . | . | .
C/C(=N\Nc1nc(C)cc(-c2ccccc2)n1)c1ccc(C)o1 | 4.6µM* | ? | 10µM* | 4% | 5µM*
O=C(c1cc(-c2ccccc2)nn1-c1ccccc1)N1CCN(S(=O)(=O)c2c(F)cccc2F)CC1 | ? | 13µM* | . | 2% | .
Cc1cccc(C)c1NC(=O)c1cc2sccc2n1Cc1ccc(F)cc1 | ? | ? | . | 4% | .
COc1ccc(NC(=O)c2sc(=O)n(Cc3ccc(F)c(Cl)c3)c2C)cc1OC | 10µM* | 23µM* | . | . | .
CNCC(C)COc1ccccc1OCc1ccccc1 (stereo not drawn) | ? | ? | 0% | -5% | -1%
Cc1c(NC(=O)/C(C#N)=C/c2ccccc2)c(=O)n(-c2ccccc2)n1C | -1% | 6% | -16% | 5% | -16%
Cc1cccc(/C=C2/S/C(=N/N=C3\CC4CCC3(C)C4(C)C)NC2=O)c1 (stereo not drawn) | 21µM* | ? | ? | 10% | 8.9µM*
O=C(NNC(=S)NC(=O)c1ccc(Br)cc1)c1ccc([N+](=O)[O-])cc1 | 23µM* | ? | ? | . | 11µM*
Cc1ccc(CCNC(=O)C2CCCN(c3nnc(C)c4c(C)n(-c5ccccc5)nc34)C2)cc1 (stereo not drawn) | ? | 23µM* | . | 8% | .
COc1ccc(NC(=O)COc2coc(CN3CCCc4ccccc43)cc2=O)cc1 | -14% | -34% | . | -7% | .
COC(=O)c1ccc(N(C(=O)CNC(=O)c2ccco2)C(C(=O)NC2CCCC2)c2ccco2)cc1 (stereo not drawn) | 23µM* | ? | 4% | 0% | -14%
CCc1nnc(NC(=O)C2Cc3ccccc3C(=O)O2)s1 (stereo not drawn) | -1% | -28% | -2% | 1% | 0%
